Experimental data taken from paper PMC7862700, “An all-to-all approach to the identification of sequence-specific readers for epigenetic DNA modifications on cytosine”.

How the values were obtained:
Assay in all cases: DAPPL (digital affinity profiling via proximity ligation, sequencing); 10 mM Tris-HCl pH 7.5, 50 mM NaCl, 1 mM DTT, 4% glycerol, room temperature, 30 min; GST-TFs on glutathione beads, 16-mer random dsDNA library, 0.1% formaldehyde crosslink after washing; high values mean tight binding
FLI1 = target: T1, FLI1 (Homo sapiens, UniProt Q01543 1-452); conditions: protein: recombinant; tags: N-terminal GST; dsDNA, one strand shown
T1 sequence: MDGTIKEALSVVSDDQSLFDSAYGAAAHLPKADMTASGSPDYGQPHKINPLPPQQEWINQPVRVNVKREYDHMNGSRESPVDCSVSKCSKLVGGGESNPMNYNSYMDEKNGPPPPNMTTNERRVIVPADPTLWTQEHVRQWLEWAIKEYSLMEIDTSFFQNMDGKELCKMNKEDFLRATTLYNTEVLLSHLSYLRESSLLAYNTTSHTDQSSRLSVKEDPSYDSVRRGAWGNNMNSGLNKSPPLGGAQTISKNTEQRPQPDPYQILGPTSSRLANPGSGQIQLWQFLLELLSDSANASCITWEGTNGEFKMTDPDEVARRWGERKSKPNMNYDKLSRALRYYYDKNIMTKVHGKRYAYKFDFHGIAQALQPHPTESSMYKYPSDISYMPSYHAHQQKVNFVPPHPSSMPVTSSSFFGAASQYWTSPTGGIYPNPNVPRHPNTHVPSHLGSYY
Procedure, shortened: (§1)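 A tag-only sample was pooled with DNA-barcoded human transcription factors that had been expressed in yeast as GST fusions and captured on glutathione beads. The pools were incubated for 30 min at room temperature with 200 nmole of a random double-stranded 16-mer DNA library in Tris/NaCl/DTT/glycerol buffer, then washed, crosslinked with 0.1% formaldehyde, proximity-ligated (BsaI/T4 ligase, 1 h, 37 °C), PCR-amplified and sequenced on an Illumina NextSeq500. Binding signal is each hexamer's read frequency for a factor divided by its frequency for the tag-only sample.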

ELK1 = target: T2, ELK1 (Homo sapiens, UniProt P19419 1-428); conditions: protein: recombinant; tags: N-terminal GST; dsDNA, one strand shown
T2 sequence: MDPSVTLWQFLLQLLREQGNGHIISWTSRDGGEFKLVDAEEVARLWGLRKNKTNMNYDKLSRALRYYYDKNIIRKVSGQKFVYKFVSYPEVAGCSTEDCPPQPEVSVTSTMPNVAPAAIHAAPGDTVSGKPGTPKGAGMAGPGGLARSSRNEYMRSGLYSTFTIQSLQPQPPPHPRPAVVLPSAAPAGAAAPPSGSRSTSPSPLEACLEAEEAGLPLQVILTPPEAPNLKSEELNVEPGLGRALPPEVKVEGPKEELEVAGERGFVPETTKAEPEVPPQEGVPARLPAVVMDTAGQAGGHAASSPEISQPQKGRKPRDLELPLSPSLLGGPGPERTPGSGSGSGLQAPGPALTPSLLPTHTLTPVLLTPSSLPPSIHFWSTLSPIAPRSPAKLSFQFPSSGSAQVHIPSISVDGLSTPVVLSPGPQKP
Procedure, shortened: as §1

GABPA = target: T3, GABPA (Homo sapiens, UniProt Q06546 1-454); conditions: protein: recombinant; tags: N-terminal GST; dsDNA, one strand shown
T3 sequence: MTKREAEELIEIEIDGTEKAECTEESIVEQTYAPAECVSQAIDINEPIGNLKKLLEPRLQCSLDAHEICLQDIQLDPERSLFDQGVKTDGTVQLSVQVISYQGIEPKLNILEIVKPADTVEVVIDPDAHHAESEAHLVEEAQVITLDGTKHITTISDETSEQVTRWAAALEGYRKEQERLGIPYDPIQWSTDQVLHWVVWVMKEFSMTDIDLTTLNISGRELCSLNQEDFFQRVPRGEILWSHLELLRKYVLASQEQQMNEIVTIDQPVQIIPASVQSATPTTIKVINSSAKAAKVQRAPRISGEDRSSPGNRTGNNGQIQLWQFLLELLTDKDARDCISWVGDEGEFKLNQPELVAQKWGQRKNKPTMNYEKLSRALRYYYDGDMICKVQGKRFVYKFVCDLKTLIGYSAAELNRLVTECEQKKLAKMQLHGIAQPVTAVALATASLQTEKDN
Procedure, shortened: as §1

ERG = target: T4, ERG (Homo sapiens, UniProt P11308 1-479); conditions: protein: recombinant; tags: N-terminal GST; dsDNA, one strand shown
T4 sequence: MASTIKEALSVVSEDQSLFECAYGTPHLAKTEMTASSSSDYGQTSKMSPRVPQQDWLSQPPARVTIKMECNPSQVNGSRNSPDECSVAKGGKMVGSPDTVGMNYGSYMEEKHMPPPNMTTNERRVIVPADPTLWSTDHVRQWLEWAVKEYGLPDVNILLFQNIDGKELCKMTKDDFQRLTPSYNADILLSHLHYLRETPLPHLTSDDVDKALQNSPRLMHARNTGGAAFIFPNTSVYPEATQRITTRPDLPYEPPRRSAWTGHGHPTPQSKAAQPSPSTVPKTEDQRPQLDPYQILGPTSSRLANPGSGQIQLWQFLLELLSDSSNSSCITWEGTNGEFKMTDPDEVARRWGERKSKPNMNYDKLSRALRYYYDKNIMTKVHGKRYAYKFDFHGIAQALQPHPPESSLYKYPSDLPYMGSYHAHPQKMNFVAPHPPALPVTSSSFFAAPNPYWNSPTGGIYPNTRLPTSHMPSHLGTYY
Procedure, shortened: as §1

ELF1 = ELF1 (Homo sapiens, UniProt P32519 1-619); conditions: protein: recombinant; tags: N-terminal GST; dsDNA, one strand shown
Procedure, shortened: as §1

EHF = target: T5, EHF (Homo sapiens, UniProt Q9NZC4 1-300); conditions: protein: recombinant; tags: N-terminal GST; dsDNA, one strand shown
T5 sequence: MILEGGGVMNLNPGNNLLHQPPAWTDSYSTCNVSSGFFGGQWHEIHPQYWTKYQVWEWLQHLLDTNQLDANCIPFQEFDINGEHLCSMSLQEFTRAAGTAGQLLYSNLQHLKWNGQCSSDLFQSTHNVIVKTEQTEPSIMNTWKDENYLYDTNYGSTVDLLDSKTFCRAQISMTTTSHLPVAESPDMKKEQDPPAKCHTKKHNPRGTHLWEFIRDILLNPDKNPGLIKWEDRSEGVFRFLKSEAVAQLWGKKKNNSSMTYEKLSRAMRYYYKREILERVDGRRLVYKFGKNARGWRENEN
Procedure, shortened: as §1

SPI1 = SPI1 (Homo sapiens, UniProt P17947 1-270); conditions: protein: recombinant; tags: N-terminal GST; dsDNA, one strand shown
Procedure, shortened: as §1

SPIB = SPIB (Homo sapiens, UniProt Q01892 1-262); conditions: protein: recombinant; tags: N-terminal GST; dsDNA, one strand shown
Procedure, shortened: as §1

ELK3 = target: T6, ELK3 (Homo sapiens, UniProt P41970 1-407); conditions: protein: recombinant; tags: N-terminal GST; dsDNA, one strand shown
T6 sequence: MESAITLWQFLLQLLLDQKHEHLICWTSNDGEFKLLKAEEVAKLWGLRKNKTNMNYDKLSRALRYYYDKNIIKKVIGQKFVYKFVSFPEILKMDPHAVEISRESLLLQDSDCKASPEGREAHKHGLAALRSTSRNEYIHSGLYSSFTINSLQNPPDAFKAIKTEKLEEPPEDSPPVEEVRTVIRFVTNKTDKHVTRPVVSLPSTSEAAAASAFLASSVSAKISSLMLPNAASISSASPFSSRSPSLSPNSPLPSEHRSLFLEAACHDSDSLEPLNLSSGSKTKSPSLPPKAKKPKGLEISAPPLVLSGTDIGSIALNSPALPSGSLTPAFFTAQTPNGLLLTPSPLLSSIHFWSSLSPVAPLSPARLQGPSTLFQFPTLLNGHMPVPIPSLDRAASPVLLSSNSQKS
Procedure, shortened: as §1

FEV = target: T7, FEV (Homo sapiens, UniProt Q99581 1-238); conditions: protein: recombinant; tags: N-terminal GST; dsDNA, one strand shown
T7 sequence: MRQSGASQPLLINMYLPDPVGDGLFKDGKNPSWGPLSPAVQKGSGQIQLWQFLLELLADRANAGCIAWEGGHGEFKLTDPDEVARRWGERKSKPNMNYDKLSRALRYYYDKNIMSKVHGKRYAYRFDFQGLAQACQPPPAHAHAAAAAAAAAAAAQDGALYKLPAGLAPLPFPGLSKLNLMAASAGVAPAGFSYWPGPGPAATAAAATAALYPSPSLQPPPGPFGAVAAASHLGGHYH
Procedure, shortened: as §1

ETV5 = ETV5 (Homo sapiens, UniProt P41161 1-510); conditions: protein: recombinant; tags: N-terminal GST; dsDNA, one strand shown
Procedure, shortened: as §1

HSF1 = HSF1 (Homo sapiens, UniProt Q00613 1-529); conditions: protein: recombinant; tags: N-terminal GST; chain copies: 3; dsDNA, one strand shown
Procedure, shortened: as §1

SPIC = target: T8, SPIC (Homo sapiens, UniProt Q8N5J4 1-248); conditions: protein: recombinant; tags: N-terminal GST; dsDNA, one strand shown
T8 sequence: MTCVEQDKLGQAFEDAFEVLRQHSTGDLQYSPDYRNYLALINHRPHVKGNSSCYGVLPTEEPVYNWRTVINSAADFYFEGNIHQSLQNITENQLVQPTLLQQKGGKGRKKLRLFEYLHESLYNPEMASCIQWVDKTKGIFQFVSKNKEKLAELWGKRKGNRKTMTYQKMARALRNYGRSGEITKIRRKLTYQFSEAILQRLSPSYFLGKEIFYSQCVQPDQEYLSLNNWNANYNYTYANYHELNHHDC
Procedure, shortened: as §1

ELF4 = ELF4 (Homo sapiens, UniProt Q99607 1-663); conditions: protein: recombinant; tags: N-terminal GST; dsDNA, one strand shown
Procedure, shortened: as §1

ELK4 = target: T9, ELK4 (Homo sapiens, UniProt P28324-2 1-405); conditions: protein: recombinant; tags: N-terminal GST; dsDNA, one strand shown
T9 sequence: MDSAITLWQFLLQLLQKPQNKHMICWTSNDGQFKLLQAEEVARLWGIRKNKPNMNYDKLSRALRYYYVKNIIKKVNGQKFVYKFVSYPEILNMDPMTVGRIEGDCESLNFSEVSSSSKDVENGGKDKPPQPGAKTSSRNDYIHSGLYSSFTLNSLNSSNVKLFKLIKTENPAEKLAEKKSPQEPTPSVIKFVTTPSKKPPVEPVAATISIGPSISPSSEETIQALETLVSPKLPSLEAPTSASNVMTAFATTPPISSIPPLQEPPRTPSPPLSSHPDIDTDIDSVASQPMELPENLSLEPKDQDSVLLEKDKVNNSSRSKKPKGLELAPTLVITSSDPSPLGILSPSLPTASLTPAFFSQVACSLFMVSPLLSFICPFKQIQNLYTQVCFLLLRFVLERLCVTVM
Procedure, shortened: as §1

ETV2 = target: T10, ETV2 (Homo sapiens, UniProt O00321 1-342); conditions: protein: recombinant; tags: N-terminal GST; dsDNA, one strand shown
T10 sequence: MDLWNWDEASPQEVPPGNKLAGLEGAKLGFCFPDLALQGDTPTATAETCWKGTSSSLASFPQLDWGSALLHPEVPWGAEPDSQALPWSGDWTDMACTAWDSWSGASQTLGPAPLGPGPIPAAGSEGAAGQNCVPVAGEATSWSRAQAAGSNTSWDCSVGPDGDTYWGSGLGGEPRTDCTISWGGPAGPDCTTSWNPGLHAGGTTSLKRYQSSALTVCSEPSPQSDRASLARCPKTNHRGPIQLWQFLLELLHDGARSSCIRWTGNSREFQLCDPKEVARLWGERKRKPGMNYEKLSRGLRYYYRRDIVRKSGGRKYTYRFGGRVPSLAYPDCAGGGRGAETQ
Procedure, shortened: as §1

ELF3 = target: T11, ELF3 (Homo sapiens, UniProt P78545 1-371); conditions: protein: recombinant; tags: N-terminal GST; dsDNA, one strand shown
T11 sequence: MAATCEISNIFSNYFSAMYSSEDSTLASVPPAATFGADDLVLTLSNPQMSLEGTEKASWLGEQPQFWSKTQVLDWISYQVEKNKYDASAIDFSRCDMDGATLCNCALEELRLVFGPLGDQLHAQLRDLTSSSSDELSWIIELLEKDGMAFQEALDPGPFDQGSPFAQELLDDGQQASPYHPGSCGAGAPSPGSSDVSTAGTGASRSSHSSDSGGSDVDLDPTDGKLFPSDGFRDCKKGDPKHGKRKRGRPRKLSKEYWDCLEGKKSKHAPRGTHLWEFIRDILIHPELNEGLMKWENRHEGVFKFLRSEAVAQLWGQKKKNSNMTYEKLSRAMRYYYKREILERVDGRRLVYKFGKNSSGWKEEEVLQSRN
Procedure, shortened: as §1

CRX = CRX (Homo sapiens, UniProt O43186 1-299); conditions: protein: recombinant; tags: N-terminal GST; dsDNA, one strand shown
Procedure, shortened: as §1

ETV1 = ETV1 (Homo sapiens, UniProt P50549 1-477); conditions: protein: recombinant; tags: N-terminal GST; dsDNA, one strand shown
Procedure, shortened: as §1

HSF1, sequence (Q00613 whole entry): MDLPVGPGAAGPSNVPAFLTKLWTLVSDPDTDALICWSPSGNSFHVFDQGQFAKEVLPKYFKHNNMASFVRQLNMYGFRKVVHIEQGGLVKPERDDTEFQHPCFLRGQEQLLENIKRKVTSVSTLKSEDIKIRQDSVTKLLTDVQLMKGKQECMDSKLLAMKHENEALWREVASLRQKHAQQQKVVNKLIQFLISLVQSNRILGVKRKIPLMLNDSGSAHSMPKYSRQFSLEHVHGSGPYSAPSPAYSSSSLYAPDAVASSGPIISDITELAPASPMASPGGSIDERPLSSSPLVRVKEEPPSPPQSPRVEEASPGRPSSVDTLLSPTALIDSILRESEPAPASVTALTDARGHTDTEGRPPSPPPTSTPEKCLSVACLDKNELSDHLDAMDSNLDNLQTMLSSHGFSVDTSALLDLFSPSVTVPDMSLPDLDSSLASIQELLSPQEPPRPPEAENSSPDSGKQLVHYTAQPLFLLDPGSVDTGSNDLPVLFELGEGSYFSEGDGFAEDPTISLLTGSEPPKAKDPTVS
ETV1, sequence (P50549 whole entry): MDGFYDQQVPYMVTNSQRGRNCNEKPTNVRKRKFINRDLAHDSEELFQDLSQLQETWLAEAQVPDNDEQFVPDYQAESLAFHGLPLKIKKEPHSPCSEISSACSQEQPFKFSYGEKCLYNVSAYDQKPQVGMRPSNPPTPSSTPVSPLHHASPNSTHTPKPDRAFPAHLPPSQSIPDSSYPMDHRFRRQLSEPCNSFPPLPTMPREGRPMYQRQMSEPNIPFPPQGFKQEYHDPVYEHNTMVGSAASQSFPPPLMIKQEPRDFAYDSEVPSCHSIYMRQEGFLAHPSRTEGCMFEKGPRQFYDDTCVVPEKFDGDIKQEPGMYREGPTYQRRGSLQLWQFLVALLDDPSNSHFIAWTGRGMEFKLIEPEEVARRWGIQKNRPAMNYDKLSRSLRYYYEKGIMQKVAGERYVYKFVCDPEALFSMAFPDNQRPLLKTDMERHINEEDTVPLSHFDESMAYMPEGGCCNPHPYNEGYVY
ELF1, sequence (P32519 whole entry): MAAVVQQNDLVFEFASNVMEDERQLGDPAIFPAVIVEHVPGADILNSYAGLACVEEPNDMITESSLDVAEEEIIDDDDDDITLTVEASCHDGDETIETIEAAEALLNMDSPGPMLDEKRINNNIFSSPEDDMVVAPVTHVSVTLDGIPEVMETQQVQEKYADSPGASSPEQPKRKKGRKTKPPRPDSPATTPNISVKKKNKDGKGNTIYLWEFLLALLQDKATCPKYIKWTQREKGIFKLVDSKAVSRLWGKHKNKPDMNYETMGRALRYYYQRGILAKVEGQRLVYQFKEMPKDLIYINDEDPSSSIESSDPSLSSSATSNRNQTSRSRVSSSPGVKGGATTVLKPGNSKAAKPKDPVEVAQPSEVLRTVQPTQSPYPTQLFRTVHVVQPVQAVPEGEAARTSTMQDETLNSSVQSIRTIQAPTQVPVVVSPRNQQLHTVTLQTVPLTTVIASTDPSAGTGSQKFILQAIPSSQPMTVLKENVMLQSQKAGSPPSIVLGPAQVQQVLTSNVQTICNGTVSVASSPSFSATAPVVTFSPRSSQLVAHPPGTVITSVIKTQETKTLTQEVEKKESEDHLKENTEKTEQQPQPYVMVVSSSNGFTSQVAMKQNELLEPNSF
SPIB, sequence (Q01892 whole entry): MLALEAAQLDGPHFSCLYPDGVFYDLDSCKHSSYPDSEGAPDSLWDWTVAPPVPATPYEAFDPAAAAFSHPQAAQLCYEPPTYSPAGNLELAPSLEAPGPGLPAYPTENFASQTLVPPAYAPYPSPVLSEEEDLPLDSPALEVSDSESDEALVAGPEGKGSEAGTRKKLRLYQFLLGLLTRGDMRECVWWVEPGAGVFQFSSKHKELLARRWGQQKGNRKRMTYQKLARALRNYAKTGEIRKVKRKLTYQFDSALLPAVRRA
ELF4, sequence (Q99607 whole entry): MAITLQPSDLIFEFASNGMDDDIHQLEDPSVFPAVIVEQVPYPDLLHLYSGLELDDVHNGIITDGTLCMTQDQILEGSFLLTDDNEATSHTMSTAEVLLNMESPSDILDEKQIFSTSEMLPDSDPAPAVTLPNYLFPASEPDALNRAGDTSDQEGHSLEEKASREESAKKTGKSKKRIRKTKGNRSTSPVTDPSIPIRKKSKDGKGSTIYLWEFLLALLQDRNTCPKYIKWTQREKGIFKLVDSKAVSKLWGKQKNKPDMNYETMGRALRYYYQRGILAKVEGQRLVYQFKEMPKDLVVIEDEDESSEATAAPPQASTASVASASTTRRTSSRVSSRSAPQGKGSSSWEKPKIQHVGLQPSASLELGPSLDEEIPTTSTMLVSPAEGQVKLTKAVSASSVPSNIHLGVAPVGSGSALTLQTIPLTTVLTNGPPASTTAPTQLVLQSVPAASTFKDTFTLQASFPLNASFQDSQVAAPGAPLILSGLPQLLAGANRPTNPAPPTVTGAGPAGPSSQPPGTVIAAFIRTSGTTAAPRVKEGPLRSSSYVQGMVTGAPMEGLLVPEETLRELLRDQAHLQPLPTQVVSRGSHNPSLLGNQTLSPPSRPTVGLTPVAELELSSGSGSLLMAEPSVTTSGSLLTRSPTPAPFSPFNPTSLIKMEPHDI
ETV5, sequence (P41161 whole entry): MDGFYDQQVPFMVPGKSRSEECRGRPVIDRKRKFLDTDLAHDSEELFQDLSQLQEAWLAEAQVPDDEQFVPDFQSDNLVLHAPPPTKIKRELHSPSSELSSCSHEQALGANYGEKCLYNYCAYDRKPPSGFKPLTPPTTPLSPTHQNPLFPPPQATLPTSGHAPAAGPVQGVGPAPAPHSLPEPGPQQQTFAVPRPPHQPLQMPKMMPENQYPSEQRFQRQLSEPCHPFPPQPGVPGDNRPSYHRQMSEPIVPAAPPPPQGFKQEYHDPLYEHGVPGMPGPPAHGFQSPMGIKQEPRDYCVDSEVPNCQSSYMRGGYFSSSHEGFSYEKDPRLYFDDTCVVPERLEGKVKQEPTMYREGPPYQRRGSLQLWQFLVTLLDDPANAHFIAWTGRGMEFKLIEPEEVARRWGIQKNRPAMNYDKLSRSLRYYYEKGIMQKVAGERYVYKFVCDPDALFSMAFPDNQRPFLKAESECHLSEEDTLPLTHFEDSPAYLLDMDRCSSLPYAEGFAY
CRX, sequence (O43186 whole entry): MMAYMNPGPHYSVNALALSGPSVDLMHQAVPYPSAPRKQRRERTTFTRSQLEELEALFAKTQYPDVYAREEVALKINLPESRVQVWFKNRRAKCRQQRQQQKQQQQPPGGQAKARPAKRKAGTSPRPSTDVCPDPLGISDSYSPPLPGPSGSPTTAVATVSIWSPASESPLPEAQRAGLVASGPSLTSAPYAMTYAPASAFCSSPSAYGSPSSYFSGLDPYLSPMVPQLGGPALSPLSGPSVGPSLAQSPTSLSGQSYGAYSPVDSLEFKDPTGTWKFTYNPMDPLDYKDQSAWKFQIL

For TTGGGG, the binding signal (FLI1) was 1.4 fold enrichment (6-mer frequency, TF over GST control), the binding signal (ELK1) was 1.24 fold enrichment (6-mer frequency, TF over GST control) and the binding signal (GABPA) was 1.33 fold enrichment (6-mer frequency, TF over GST control). For the same sequence, the binding signal (ERG) was 1.21 fold enrichment (6-mer frequency, TF over GST control), the binding signal (ELF1) was 1.32 fold enrichment (6-mer frequency, TF over GST control) and the binding signal (EHF) was 1.27 fold enrichment (6-mer frequency, TF over GST control). The binding signal (SPI1) was 1.26 fold enrichment (6-mer frequency, TF over GST control), the binding signal (SPIB) was 1.15 fold enrichment (6-mer frequency, TF over GST control) and the binding signal (ELK3) was 1.31 fold enrichment (6-mer frequency, TF over GST control). For the same sequence, the binding signal (FEV) was 1.17 fold enrichment (6-mer frequency, TF over GST control), the binding signal (ETV5) was 1.24 fold enrichment (6-mer frequency, TF over GST control) and the binding signal (HSF1) was 1.11 fold enrichment (6-mer frequency, TF over GST control). For the same sequence, the binding signal (SPIC) was 1.21 fold enrichment (6-mer frequency, TF over GST control), the binding signal (ELF4) was 1.24 fold enrichment (6-mer frequency, TF over GST control) and the binding signal (ELK4) was 1.34 fold enrichment (6-mer frequency, TF over GST control). For the same sequence, the binding signal (ETV2) was 1.17 fold enrichment (6-mer frequency, TF over GST control), the binding signal (ELF3) was 1.24 fold enrichment (6-mer frequency, TF over GST control) and the binding signal (CRX) was 1.23 fold enrichment (6-mer frequency, TF over GST control). For the same sequence, the binding signal (ETV1) was 1.38 fold enrichment (6-mer frequency, TF over GST control).
